Fam108B inh – counter-screen for RBBP9 inhibitors: inhibitors of mouse Fam108B; recombinant Fam108B, FP-Rh probe fluorescence polarization; inhibition, % at 9.51 µM; actives 0.33% (n = 300,000);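 active = inhibition above the screen mean inhibition plus 3 SD, computed separately per campaign, cut at about 18% in these data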;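 note: inhibitors lower polarization as less probe binds the enzyme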
LYPLA2 inh – blocks human lysophospholipase 2, a PME1 counter-screen; recombinant LYPLA2, FP-Rh probe fluorescence polarization; O95372; AID 2177; inhibition, % at 5.9 µM; actives 0.38% (n = 320,000);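 active = inhibition above the screen-wide mean plus 3 SD, limit set per campaign, cut at about 26% in these data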
Target sequence (O95372 whole entry, looked up): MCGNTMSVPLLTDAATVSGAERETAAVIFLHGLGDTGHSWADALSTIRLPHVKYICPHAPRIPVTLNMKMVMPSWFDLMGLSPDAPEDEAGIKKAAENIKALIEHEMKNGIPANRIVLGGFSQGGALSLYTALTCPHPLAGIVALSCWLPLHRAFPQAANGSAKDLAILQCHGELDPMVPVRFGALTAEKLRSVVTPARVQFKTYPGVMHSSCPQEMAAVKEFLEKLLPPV
PME-1 primary – PME-1 (human) inhibition | Q9Y570 | recombinant PME-1, FP-Rh probe fluorescence polarization | inhibition, % at 5.9 µM | actives 0.53% (n = 320,000) | AID 2130;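 active = inhibition above the campaign mean of all compounds plus 3 SD, cut at about 26% in these data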;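 note: competitive labeling of PME-1 active site by serine hydrolase directed probe; inhibitors block probe labeling so polarization falls and inhibition rises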
Target sequence (Q9Y570 whole entry, looked up): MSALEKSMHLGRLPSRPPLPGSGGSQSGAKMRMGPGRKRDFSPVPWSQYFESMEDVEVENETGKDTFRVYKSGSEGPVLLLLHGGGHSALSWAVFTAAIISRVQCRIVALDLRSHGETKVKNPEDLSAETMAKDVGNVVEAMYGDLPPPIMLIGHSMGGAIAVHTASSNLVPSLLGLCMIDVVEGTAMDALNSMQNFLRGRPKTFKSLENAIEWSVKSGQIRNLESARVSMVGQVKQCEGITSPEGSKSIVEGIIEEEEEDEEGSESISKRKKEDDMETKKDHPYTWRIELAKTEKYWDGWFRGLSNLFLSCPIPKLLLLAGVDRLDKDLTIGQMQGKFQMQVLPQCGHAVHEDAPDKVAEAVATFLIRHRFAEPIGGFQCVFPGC
LYPLA1 inh – counter-screen for PME1 inhibitors: inhibitors of human LYPLA1. O75608. inhibition, % at 5.9 µM. recombinant LYPLA1, FP-Rh probe fluorescence polarization. actives 0.16% (n = 320,000). AID 2174;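 active = inhibition above the mean of all tested compounds plus 3 SD, set per campaign, cut at about 14% in these data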;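 note: inhibitors block serine hydrolase probe labeling of LYPLA1 so polarization falls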
GSTO1 counter – GSTO1 inhibition, counter-screen for RBBP9 inhibitors | actives 1.1% (n = 300,000) | AID 1974 | inhibition, % at 5.96 µM | recombinant GSTO1, activity-based probe fluorescence polarization;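 active = inhibition above the campaign mean inhibition plus 3 SD, cut at about 35% in these data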
PAD4 inh – inhibitors of human PAD4; actives 0.41% (n = 330,000); Q9UM07; recombinant PAD4, RCA probe fluorescence polarization; inhibition, % at 6.36 µM;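 active = percent inhibition above a cutoff equal to the mean of all tested compounds plus 3 SD, cut at about 15% in these data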
LYPLA2 confirm – counter-screen for PME1 inhibitors: confirmation of human LYPLA2 inhibitors | shares compounds with LYPLA2 inh | recombinant LYPLA2, FP-Rh probe fluorescence polarization | inhibition, % at 5.9 µM | actives 72% (n = 1,100) | AID 2232;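 active = mean inhibition across replicates above the hit cutoff set in the primary screen, cut at about 26% in these data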;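 note: blocked labeling of the enzyme by serine hydrolase FP-Rh probe lowers polarization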
LYPLA2 gel ABPP – LYPLA2 (human) inhibition, late stage results; shares compounds with LYPLA2 inh; rhLYPLA2 in mouse brain proteome, gel ABPP FP-Rh; inhibition, % at 20 µM; actives 30% (n = 150); AID 652029;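 active = inhibition of LYPLA2 enzyme probe labeling above about 50%, limit read from the data; inactive = inhibition below that limit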;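 note: loss of FP-Rh probe labeling of the LYPLA2 gel band measured as band density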
Numbers stand for hits; . = inactive; / = no result given. In the library only some 1.8% were active in any assay of this set; here they are far more common.

SMILES | Fam108B inh | LYPLA2 inh | PME-1 primary | LYPLA1 inh | GSTO1 counter | PAD4 inh | LYPLA2 confirm | others
CCOC(=O)C(=O)NCC(c1cccs1)S(=O)(=O)c1ccc(F)cc1 (stereo not given) | . | . | . | . | . | . | /
O=C(Nc1ccc(N2CCN(C(=O)c3ccc(Cl)cc3)CC2)cc1)c1ccc2c(c1)OCCO2 | . | 58 | . | . | . | . | 63 | LYPLA2 gel ABPP=.
O=C(Cc1ccccn1)c1ccc(Cl)cc1 | . | . | . | . | . | . | /
COc1cc(/C=N/NC(=O)C(NC(=O)c2ccccc2)c2n[nH]c(=O)c3ccccc23)ccc1OCC(N)=O (stereo not given) | . | 78 | . | . | . | . | 74
Cc1nn(-c2ccc(Cl)cc2)c(N)c1C(O)(CSc1nccn1C)C(F)(F)F (stereo not given) | . | . | . | . | . | . | /
COc1ccc(N2CC(C(=O)Nc3c(C(N)=O)oc4ccccc34)CC2=O)cc1 (stereo not given) | . | . | . | . | . | . | /
CCOc1ccc(C(=O)Cn2cnc3ccccc3c2=O)cc1 | . | 34 | . | . | . | . | .
Cc1ccc2[nH]cc(C(=O)CN3CCN(C)CC3)c2c1 | . | . | . | . | . | . | /
COc1cc(CN2CCNC(=O)C2CC(=O)N(Cc2nccn2C)C(C)C)cc(OC)c1 (stereo not given) | . | . | . | . | . | . | /
CC1CC(C)CN(S(=O)(=O)CCNC(=O)c2ccc3c(c2)OCO3)C1 (stereo not given) | . | . | . | . | . | . | /
CC(=O)c1ccc(N2CCN(C(=O)Nc3ccc(Cl)cc3)CC2)cc1 | . | 27 | . | . | . | . | .
COc1ccc(NC(=O)CSc2nnc(C)c3ccccc23)cc1 | . | 32 | . | . | . | . | .
COc1cc(-c2c(C#N)c(N)nc(SCc3ccncc3)c2C#N)cc(OC)c1OC | . | 35 | . | . | . | . | 29
COc1cccc(N2CCN(c3ccc(N4C(=O)CCC4=O)cc3[N+](=O)[O-])CC2)c1 | . | . | . | . | . | . | /
COc1ccc(C2/C=C\CN(C(=O)Nc3ccc(C(F)(F)F)cc3)CC(=O)N2Cc2ccc(F)cc2)cc1 (stereo not given) | . | . | . | . | . | . | /
COc1ccccc1CC(=O)NCc1nn(-c2ccccc2)nc1C | . | . | . | . | . | . | /
CCOc1cc2[nH]c(=S)n(CC3CCCN3CC)c(=O)c2cc1OCC (stereo not given) | . | . | . | . | . | . | /
O=c1ccc(-c2ccccc2)nn1Cc1ccc(F)cc1 | . | 27 | . | . | . | . | .
Nc1nnc(CC(=O)N/N=C/c2cccc([N+](=O)[O-])c2)s1 | . | . | . | . | . | . | /
Cc1cc2c3c(c1C)C1(C(=O)N3C(C)(C)CC2C)C(C#N)=C(N)Oc2cc(O)ccc21 (stereo not given) | . | . | . | . | . | . | /
COc1ccc(C(=O)Nc2ccc(N3CCN(C(=O)c4cccs4)CC3)cc2)cc1Br | . | 29 | . | . | . | . | 27
COc1ccc(S(=O)(=O)NCC(c2ccc3c(c2)OCO3)N2CCOCC2)cc1 (stereo not given) | . | . | . | . | . | . | /
COc1ccc(N2CCN(Cc3nc(-c4ccccc4)no3)CC2)cc1 | . | 26 | . | . | . | . | .
CCn1cnc2sc(C(=O)Oc3cccc(C)c3)c(C)c2c1=O | . | 28 | . | . | . | . | 36
COc1ccc(O)c(/C=N/NC(=O)c2ccc(CSc3nc(C)cc(C)n3)cc2)c1 | . | . | . | . | . | . | /
SMILES | Fam108B inh | LYPLA2 inh | PME-1 primary | LYPLA1 inh | GSTO1 counter | PAD4 inh | LYPLA2 confirm | others
COC(=O)c1c(NC(=O)CN2CCN(c3ncccn3)CC2)sc(C(N)=O)c1C | . | 31 | . | . | . | . | .
CC(C)(C)OC(=O)NC(CCCCNC=O)C(=O)O (stereo not given) | . | 81 | . | . | . | . | .
COc1ncnc2sc(-c3ccccc3)cc12 | . | . | . | . | . | . | /
CCCCNC(=O)c1ccccc1SCC(=O)NC1CCCCCCC1 | / | . | . | . | / | . | /
C=CCn1c(SCc2ccc(C(=O)O)cc2)nc2sc(C)c(C)c2c1=O | . | 43 | . | . | . | . | 37
COc1ccc(/C=N/N2CCN(Cc3ccc(C)cc3)CC2)cc1Br | . | 26 | . | . | . | . | .
Cc1c(C(=O)Oc2ccc(F)cc2)sc2ncn(Cc3cccc(F)c3)c(=O)c12 | . | 35 | . | . | . | . | 30
O=C(COc1ccc([N+](=O)[O-])cc1)N/N=C/c1cc([N+](=O)[O-])ccc1N1CCOCC1 | . | 35 | . | . | . | . | 30
COc1ccc(NC(=O)Nc2ccccc2OC)cc1 | . | . | . | . | . | . | /
CCOC(=O)c1cc(C)n(CCc2ccccc2)c1C | . | . | . | . | . | . | /
Cc1cc(=O)oc2cc(Oc3ccc([N+](=O)[O-])cc3C(F)(F)F)ccc12 | . | 44 | . | . | . | . | 42
O=c1ccc(-c2ccccc2)nn1Cc1ccc(F)cc1Cl | . | 35 | . | . | . | . | 34
O=C(NC1CCN(C(=O)Nc2ccccc2Cl)CC1)c1ccccc1 | . | . | . | . | . | . | /
COCCNC(=O)c1sc2ncn(CC(=O)Nc3ccc(C)c(Cl)c3)c(=O)c2c1C | . | 50 | . | . | . | . | 47
COc1cc(/C=C/C(=O)O)cc(S(=O)(=O)Nc2ccccc2Cl)c1OC | . | . | . | . | . | . | /
COc1cc(NC(=O)CSc2nnc(-c3cc(C)on3)o2)cc(OC)c1 | . | . | . | . | . | . | /
O=C(Nc1ccc(N2CCN(C(=O)c3ccc(Cl)cc3)CC2)cc1)c1cccs1 | . | 29 | . | . | . | . | 27
Cc1onc(-c2ccccc2)c1C(=O)OCc1nnc(-c2ccc([N+](=O)[O-])cc2)o1 | / | 28 | . | . | / | . | 28
O=C(c1ccc(N2CCCC2=O)cc1)N1CCN(c2ccc(Cl)cc2)CC1 | . | 53 | . | . | . | . | 55 | LYPLA2 gel ABPP=.
O=S1(=O)c2ccc(Br)cc2N2CCC[C@@H]2CN1Cc1ccccc1 | / | / | / | / | / | . | /
COc1ccccc1NC(=O)Cn1c(=O)n(CCc2c[nH]c3ccccc23)c(=O)c2cccnc21 | . | . | . | . | . | . | /
CC(C)C(NC(=O)c1ccc(C(C)(C)C)cc1)C(=O)N1CCC(C(N)=O)CC1 (stereo not given) | / | . | . | . | / | . | /

Screens: PubChem BioAssay, The Scripps Research Institute Molecular Screening Center
